Experimental findings from PubChem BioAssay (Tox21) are described below.

Unmarked numbers belong to inactive results. Results filed as inconclusive are left out. Activity calls are given as the source filed them. Unless noted, calls follow the shape of the dose curve; as a rule, active = well fitted curve in the direction sought with a large enough effect in the repeat runs; inconclusive = weak or mixed curves; inactive = no such curve, though single readings can be large; an effect the other way counts as inactive or inconclusive.

Assay [1] can be described thus: qHTS assay for small molecules that induce genotoxicity in human embryonic kidney cells expressing luciferase-tagged ATAD5 (AID 651632). Also: nearly all actives have a fitted effect of over 15% in size. In short, it runs like this:
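Reporter cells (HEK293T) express luciferase-tagged ATAD5, a protein that accumulates after DNA damage. Treat 16 hr at 37C/5% CO2, add Amplite, wait 30 min at RT, and read luminescence.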
On the technique in general: qHTS replaces the single test concentration by a dilution series.

Assay [2] is described as follows: qHTS assay for small molecule agonists of the p53 signaling pathway - cell viability (AID 651633; calls by dose curve; also: nearly all actives have a fitted effect of over 30% in size; also: potency is read from the fitted curve at half-maximal effect). A digest of the protocol:
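p53RE-bla cells, seeded at 4,000 per well and rested 5 h at 37 C/5% CO2, received compounds in DMSO for 16 h at 37 C. CellTiter-Glo was then added, and luminescence was read after 30 min at room temperature to gauge cytotoxicity.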

Assay [3] is described as follows: qHTS assay for small molecule disruptors of the mitochondrial membrane potential (AID 720635). Also: potency is read from the fitted curve at half-maximal effect. In short, it runs like this:
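HepG2 cells (2,000/well) attached overnight at 37C, then took compound for 1 hr at 37C, 5% CO2. Mito-MPS dye was added for 30 min; fluorescence was read at 490/535 nm (monomers) and 540/590 nm (aggregates).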

A short description of assay [4]: qHTS assay to test for compound auto fluorescence at 590 nm (red) in HepG2 cells (AID 720674). A digest of the protocol: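 Rose Bengal sodium served as the red fluorophore standard. HepG2 monolayers (overnight attachment, MEM with 10% FBS) were exposed to test compounds for 1 hr at 37 C and read at Ex 540/Em 590 nm.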
Assay [5] in a line: qHTS assay to test for compound auto fluorescence at 535 nm (green) in HepG2 cells (AID 720675).
Assay [6] is described as follows: qHTS assay to test for compound auto fluorescence at 460 nm (blue) in HEK293 cells (AID 720678). Also: potency is read from the fitted curve at half-maximal effect. In short, it runs like this:
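Blue read-out at excitation 405 nm and emission 460 nm follows overnight compound exposure of HEK293 cells at 37C in 5% CO2. Activity is given as auto fluorescence equivalency to triamterene.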

A short description of assay [7]: qHTS assay to test for compound auto fluorescence at 590 nm (red) in HEK293 cells (AID 720679). A digest of the protocol:
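Red channel, Ex/Em 540/590nm; signal expressed as equivalency to Rose Bengal sodium. HEK293, 2,000 cells/well, 10% dialyzed FBS; 23 nL compound pinned after 4-5 hr attachment; overnight 37C/5% CO2 before reading.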

Assay [8] in a line: qHTS assay to test for compound auto fluorescence at 535 nm (green) in HEK293 cells (AID 720680).
A short description of assay [9]: qHTS assay to test for compound auto fluorescence at 460 nm (blue) in HEK293 cell free culture (AID 720681). Also: potency is read from the fitted curve at half-maximal effect. In short, it runs like this:
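Test compounds were pinned into cell-free culture medium (DMEM with 10% FBS) and fluorescence was read directly at Ex/Em 405/460 nm. Signals were expressed as fluorescence equivalents of triamterene, with DMSO vehicle as control.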

A short description of assay [10]: qHTS assay to test for compound auto fluorescence at 535 nm (green) in HEK293 cell free culture (AID 720682). In short, it runs like this: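 Intrinsic compound fluorescence is measured in culture medium containing 10% FBS, with excitation at 485 nm and detection at 535 nm, referenced to fluorescein.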
A short description of assay [11]: qHTS assay to test for compound auto fluorescence at 590 nm (red) in HEK293 cell free culture (AID 720683). A digest of the protocol:
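Tox21 10K library compounds were pinned into cell-free DMEM with 10% FBS and fluorescence was read at excitation 540 nm. Activity is expressed as Rose Bengal sodium equivalency.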

The nature of assay [12]: qHTS assay to test for compound auto fluorescence at 590 nm (red) in HepG2 cell free culture (AID 720684). A digest of the protocol: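 Measured in medium alone (MEM containing 10% FBS) following pintool addition of compound; emission at 590 nm with 540 nm excitation, referenced to Rose Bengal sodium.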
Assay [13] is described as follows: qHTS assay to test for compound auto fluorescence at 535 nm (green) in HepG2 cell free culture (AID 720686).
Assay [14] can be described thus: qHTS assay to test for compound auto fluorescence at 460 nm (blue) in HepG2 cells (AID 720687). Also: potency is read from the fitted curve at half-maximal effect. A digest of the protocol: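 Cells (2,000/well in MEM with 10% FBS) attached overnight at 37 C, then were exposed to compound or DMSO for 1 hr at 37 C, 5% CO2. Fluorescence read at Ex/Em 405/460 nm, expressed as triamterene-equivalent signal.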
A short description of assay [15]: qHTS assay for small molecule disruptors of the mitochondrial membrane potential - cell viability (AID 720634; calls by dose curve; also: nearly all actives have a fitted effect of over 20% in size; also: potency is read from the fitted curve at half-maximal effect). In short, it runs like this:
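Measuring cytotoxicity alongside mitochondrial potential, the screen quantified ATP by luminescence in HepG2 cells after 1 hr compound incubation and a 30 min room-temperature CellTiter-Glo step.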

A short description of assay [16]: qHTS assay to test for compound auto fluorescence at 460 nm (blue) in HepG2 cell free culture (AID 720685). Also: potency is read from the fitted curve at half-maximal effect. In short, it runs like this:
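Compound (23 nL) or DMSO pinned into cell-free MEM with 10% FBS; blue fluorescence read at 405/460 nm excitation/emission, expressed as auto-fluorescence equivalency to triamterene.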

Assay [17] in a line: qHTS assay for small molecules that induce genotoxicity in human embryonic kidney cells expressing luciferase-tagged ATAD5 - cell viability (AID 651634; calls by dose curve; also: nearly all actives have a fitted effect of over 25% in size). A digest of the protocol: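 Seeding of 2,000 HEK293T ATAD5-luciferase cells per well preceded pin-tool compound transfer. Plates sat 15.5 hr at 37C under 5% CO2, then fluorescence was read after 30 min with CellTiter-Fluor.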

The target in assay [18] is Glucocorticoid receptor (Homo sapiens) (UniProt P04150). Briefly: qHTS assay to identify small molecule antagonists of the glucocorticoid receptor (GR) signaling pathway (AID 720692; active = well fitted inhibition curve with a large enough effect in the signal ratio in the repeat runs, not every such curve was filed as active; the % refers to the signal ratio; also: potency is read from the fitted curve at half-maximal effect). A digest of the protocol:
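Dexamethasone (5 nM final) stimulated a stably integrated GRE-beta-lactamase reporter in HeLa cells during 18 h co-incubation with compounds; signal was quantified as fluorescence intensity of B/G FRET substrate after 2 h.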

Assay [19] has the same target. Briefly: qHTS assay to identify small molecule agonists of the glucocorticoid receptor (GR) signaling pathway (AID 720691; active = well fitted activation curve with a large enough effect in the signal ratio in the repeat runs, not every such curve was filed as active; the % refers to the signal ratio). As to conditions: GR-bla HeLa, beta-lactamase reporter ratio, 18 h; activation: at 62.4 µM (top of the series). A digest of the protocol: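 Reporter read-out: fluorescence intensity following 2 h room-temperature LiveBLAzer B/G FRET substrate loading. Prior step: GR-bla HeLa cells held 4 h, then treated 18 h at 37 C.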
Tags tell the direction and shape of the fitted curve or compound fluorescence and quenching.

Sequence of Glucocorticoid receptor (Homo sapiens) (P04150 whole entry, looked up): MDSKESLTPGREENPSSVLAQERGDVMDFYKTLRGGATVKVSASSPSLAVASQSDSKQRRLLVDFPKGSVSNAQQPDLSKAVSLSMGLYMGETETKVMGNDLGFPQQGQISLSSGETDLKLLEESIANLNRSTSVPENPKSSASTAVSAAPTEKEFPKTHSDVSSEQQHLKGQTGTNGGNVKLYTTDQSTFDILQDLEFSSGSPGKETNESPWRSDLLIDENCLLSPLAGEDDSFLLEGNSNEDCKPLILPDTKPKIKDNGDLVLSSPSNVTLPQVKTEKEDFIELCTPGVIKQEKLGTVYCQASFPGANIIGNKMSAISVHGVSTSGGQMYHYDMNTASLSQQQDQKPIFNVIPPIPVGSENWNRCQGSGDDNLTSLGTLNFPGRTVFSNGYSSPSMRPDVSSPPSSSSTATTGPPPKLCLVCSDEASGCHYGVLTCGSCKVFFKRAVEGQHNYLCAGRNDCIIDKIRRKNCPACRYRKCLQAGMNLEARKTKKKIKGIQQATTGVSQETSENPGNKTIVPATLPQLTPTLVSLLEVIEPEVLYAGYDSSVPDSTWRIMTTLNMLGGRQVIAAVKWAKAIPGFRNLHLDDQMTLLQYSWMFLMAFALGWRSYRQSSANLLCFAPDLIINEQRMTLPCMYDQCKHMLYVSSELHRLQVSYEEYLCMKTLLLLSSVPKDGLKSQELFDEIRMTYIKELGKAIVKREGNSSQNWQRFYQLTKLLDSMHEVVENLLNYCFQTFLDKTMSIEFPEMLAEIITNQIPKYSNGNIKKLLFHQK

Take `CCN(CC)c1ccc(N)cc1`: the Potency entry in assay [1], in assay [2], in [4], in [5], in [6] and in assay [7] was “inactive” in each case. Also, the Potency result in [8], in assay [9], in assay [10], in [11], in assay [12] and in assay [13] was “inactive” throughout. Moreover, the Potency result in assay [14] is “inactive”. The Potency in assay [3] was 49.9 µM (active).
On to `CCN(CC)CCOc1ccc(C(O)(Cc2ccc(Cl)cc2)c2ccc(C)cc2)cc1` (stereo not drawn), for which the Potency result in [1], in assay [15], in [4], in [5], in [6] and in assay [7] was “inactive” each time. Also, the Potency entry in assay [9], in assay [10], in assay [11], in [16], in assay [13] and in assay [14] was “inactive” each time. For the same compound, the Potency in assay [2] is 29.8 µM (active).
On to `COc1cccc(CCc2ccccc2OCC(CN(C)C)OC(=O)CCC(=O)O)c1` (stereo not drawn), for which the Potency entry in [1], in assay [17], in [15], in assay [4], in assay [5] and in assay [6] was “inactive” throughout. For the same compound, the Potency entry in [7], in assay [8], in assay [9], in assay [10], in assay [11] and in [12] was “inactive” throughout. In addition, the Potency entry in assay [16], in assay [13] and in [14] was “inactive” each time.
For the compound `Clc1ccccc1CN1CCc2sccc2C1`, the Potency result in assay [1], in assay [17], in assay [15], in assay [4], in [5] and in assay [6] was “inactive” throughout. Also, the Potency entry in [7], in assay [8], in assay [9], in assay [10], in [11] and in assay [12] was “inactive” in each case. The Potency entry in [16], in assay [13] and in assay [14] was “inactive” in each case. The Potency in assay [3] was 26.6 µM (active).
Regarding `CCCCCCCC/C=C\CCCCCCCC(=O)N(C)CC(=O)O`, the Potency entry in [1], in assay [4], in [5], in [6], in assay [7] and in assay [8] was “inactive” each time. The Potency entry in [9], in assay [10], in [12], in assay [16], in assay [13] and in [14] was “inactive” in each case. Moreover, in assay [2], the Potency is 43.3 µM (active).
With `CCCCCCCC/C=C\CCCCCCCC(=O)NCc1ccc(O)c(OC)c1`, the Potency entry in assay [1], in [17], in assay [15], in assay [4], in [5] and in [6] was “inactive” each time. The Potency entry in [7], in assay [9], in assay [10], in assay [12], in assay [16] and in assay [13] was “inactive” throughout. Moreover, in assay [14], the Potency result was “inactive”. The Potency in assay [3] is 11.9 µM (active).
For the compound `CC(C)c1cccc(C(C)C)c1N1C(=O)c2ccc(O)cc2C1=O`, the Potency result in [1], in assay [17], in assay [4], in assay [5], in [7] and in assay [8] was “inactive” each time. The Potency entry in assay [10], in assay [11], in assay [12] and in assay [13] was “inactive” in each case. The Potency is 9.69 µM (active) in [15]; 1.22 µM (active) in assay [3]; 39.8 µM [fluorescent] (active) in assay [6]; 35.5 µM (active) in [9]; 39.8 µM [fluorescent] (active) in assay [16]; 35.5 µM [fluorescent] (active) in assay [14]. In assay [18], the Potency is 38.9 µM (active).
With `CN(C)c1ccc(N=NS(=O)(=O)O)cc1`, the Potency entry in [1], in assay [2], in assay [4], in [6], in [7] and in assay [8] was “inactive” throughout. The Potency entry in assay [9], in [10], in assay [11], in assay [12], in assay [16] and in assay [13] was “inactive” in each case. The Potency result in [14] and in assay [19] was “inactive” in each case.
In the case of `O=C1C=CC(=O)N1c1ccccc1`, the Potency result in assay [1], in [4], in assay [6], in [7], in [8] and in [9] was “inactive” each time. The Potency result in assay [10], in [11], in [12], in [16], in [13] and in assay [14] was “inactive” throughout. Also, the Potency in assay [2] is 48.6 µM (active).
For the compound `Cc1nc(Nc2ncc(C(=O)Nc3c(C)cccc3Cl)s2)cc(N2CCN(CCO)CC2)n1`, the Potency entry in assay [1], in assay [2], in assay [15], in [4], in assay [5] and in assay [6] was “inactive” in each case. The Potency entry in assay [7], in assay [8], in [9], in [10], in assay [16] and in assay [13] was “inactive” each time. In addition, in assay [14], the Potency entry was “inactive”.
As for `O=C1NC2CCCCN2C12CCN(CCCN1c3ccccc3CCc3ccc(Cl)cc31)CC2` (stereo not drawn), the Potency result in assay [1], in assay [2], in assay [15], in [4], in assay [5] and in assay [6] was “inactive” throughout. The Potency result in [7], in assay [9], in assay [10], in assay [11], in assay [12] and in assay [13] was “inactive” each time. In addition, the Potency result in [14] and in assay [19] was “inactive” each time. Moreover, the Potency in assay [18] is 23.9 µM (active).
For the compound `C[C@]12CC[C@H]3C(=CCc4cc(O)ccc43)[C@@H]1CCC2=O`, the Potency result in assay [1], in assay [2], in assay [4], in [6], in [7] and in assay [8] was “inactive” each time. The Potency result in [9], in assay [10], in assay [12], in assay [16], in [13] and in [14] was “inactive” each time. Further, the Potency in assay [3] is 19.3 µM (active); in assay [18], 11 µM (active).
Regarding `CN1[C@@H]2CC[C@@H]1CC(OC(=O)C(CO)c1ccccc1)C2` (stereo partly drawn), the Potency entry in assay [15], in assay [3], in assay [4], in [5], in [6] and in assay [7] was “inactive” throughout. Also, the Potency entry in assay [8], in [9], in [10], in assay [12], in assay [16] and in assay [13] was “inactive” throughout. Also, the Potency result in assay [14] and in [18] was “inactive” throughout.
With `Clc1ccc(C(Cn2ccnc2)OCc2ccsc2Cl)c(Cl)c1` (stereo not drawn), the Potency result in assay [1], in [15], in assay [4], in [6], in assay [7] and in assay [8] was “inactive” throughout. The Potency entry in [9], in assay [10], in assay [11], in assay [12], in assay [16] and in [13] was “inactive” throughout. In addition, in assay [14], the Potency entry was “inactive”.
